Experimental data published in PubChem BioAssay (Tox21).
A number with no mark means an inactive call. Inconclusive results are not listed. Entries that show only a call come without a potency. Calls of active or inactive are those of the source. Unless noted, calls come from the whole dose curve; as a rule, active = well fitted curve in the direction sought with a large enough effect in the repeat runs; inconclusive = weak or mixed curves; inactive = no such curve, though single readings can be large; an effect the other way counts as inactive or inconclusive.

Assays:
[1] = qHTS assay for small molecules that induce genotoxicity in human embryonic kidney cells expressing luciferase-tagged ATAD5 (AID 651632); note: nearly all actives have a fitted effect of over 15% in size; note: potency is the fitted concentration of half-maximal effect
Summary of the method: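 HEK293T cells carrying luciferase-tagged ATAD5 were given compound or DMSO vehicle and incubated 16 hr at 37C, 5% CO2. Luciferase activity was read after 30 min at room temperature with Amplite; a rise signals genotoxic stress.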

[2] = qHTS assay for small molecules that induce genotoxicity in human embryonic kidney cells expressing luciferase-tagged ATAD5 - cell viability (AID 651634; calls by dose curve; note: nearly all actives have a fitted effect of over 25% in size; note: potency is the fitted concentration of half-maximal effect)
Summary of the method: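 HEK293T cells carrying luciferase-tagged ATAD5, 2,000 cells/well, exposed to compound for 15.5 hr at 37C. Viability read as live-cell protease activity by CellTiter-Fluor fluorescence after 30 min at 37C.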

[3] = qHTS assay for small molecule disruptors of the mitochondrial membrane potential - cell viability (AID 720634; calls by dose curve; note: nearly all actives have a fitted effect of over 20% in size; note: potency is the fitted concentration of half-maximal effect)
Summary of the method: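 HepG2 cells, 2,000 per well, attached overnight, then treated 1 hr at 37 C, 5% CO2. Viability read as ATP by CellTiter-Glo luminescence after 30 min at room temperature. Read in the same wells as the m-MPI membrane-potential dye assay.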

[4] = qHTS assay to test for compound auto fluorescence at 590 nm (red) in HepG2 cells (AID 720674)
Summary of the method: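 1 hr compound incubation on HepG2 cells, 37 C, 5% CO2; plate read ex 540 nm / em 590 nm; intensities reported as Rose Bengal sodium equivalents.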

[5] = qHTS assay to test for compound auto fluorescence at 535 nm (green) in HepG2 cells (AID 720675)
[6] = qHTS assay to test for compound auto fluorescence at 590 nm (red) in HEK293 cells (AID 720679)
Summary of the method: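 HEK293 cells (2,000/well, 10% dialyzed FBS) attached 4-5 hr, then dosed with compound or DMSO and incubated overnight at 37C, 5% CO2. Red fluorescence read at 540/590 nm, Rose Bengal sodium as reference fluorophore.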

[7] = qHTS assay for small molecule agonists of the p53 signaling pathway - cell viability (AID 651633; calls by dose curve; note: nearly all actives have a fitted effect of over 30% in size; note: potency is the fitted concentration of half-maximal effect)
Summary of the method: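 Viability counter-read: CellTiter-Glo luminescence (30 min, room temperature) in the same p53RE-bla plates. These plates had been exposed to compounds for 16 h at 37 C.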

[8] = qHTS assay to test for compound auto fluorescence at 460 nm (blue) in HEK293 cells (AID 720678)
Summary of the method: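 HEK293 cells (2,000/well, medium with 10% dialyzed FBS) attached 4-5 hr, then exposed to compound overnight at 37C, 5% CO2. Blue fluorescence read at 405/460 nm, with triamterene as reference fluorophore.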

[9] = qHTS assay for small molecule disruptors of the mitochondrial membrane potential (AID 720635); note: potency is the fitted concentration of half-maximal effect
Summary of the method: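 Mitochondrial membrane potential tracked with Mito-MPS dye, red aggregates (ex 540/em 590 nm) against green monomers (ex 490/em 535 nm). Compound treatment 1 hr at 37C, dye 30 min in HepG2.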

Row | SMILES | Potency [1] | Potency [2] | Potency [3] | outcome [4] | outcome [5] | outcome [6] | Potency [7] | Potency [8] | Potency [9] | fluorescence, relative to Rose Bengal [4] | fluorescence, % of fluorescein control [5] | fluorescence, % of triamterene [8] | fluorescence, % of fluorescent control [6]
1 | CN1CC(=O)N2[C@H](c3ccc4c(c3)OCO4)c3[nH]c4ccccc4c3C[C@@H]2C1=O | inactive | inactive | inactive | inactive | inactive | inactive |  |  |  |  |  |  | 
2 | Cc1cccc(O)c1N | inactive |  |  | inactive | inactive | inactive | inactive | inactive |  |  |  |  | 
3 | C=C(C)C(=O)OCCOCCOC(=O)C(=C)C | inactive | inactive |  | inactive | inactive | inactive |  | inactive | inactive |  |  |  | 
4 | Nc1nc2ccc([N+](=O)[O-])cc2s1 | inactive |  | inactive | inactive | inactive | inactive |  | inactive | 4.33 µM (active) |  |  |  | 
5 | CCCC(C(=O)OCCN(CC)CC)(c1ccccc1)c1ccccc1 | inactive |  | inactive | inactive | inactive | inactive | inactive | inactive |  |  |  |  | 
6 | CC1(CN2CCC(n3c(=O)[nH]c4ccccc43)CC2)OCc2ccccc2-n2cccc21 (stereo unspecified) | inactive |  | inactive | inactive | inactive | inactive | 29.8 µM (active) | inactive | 29.8 µM (active) |  |  |  | 
7 | CCCCCCCCC(CCCCCC)C(=O)O (stereo unspecified) | inactive | inactive | inactive | inactive | inactive | inactive |  | inactive |  |  |  |  | 
8 | O=C(CCCN1CC=C(n2c(=O)[nH]c3ccccc32)CC1)c1ccc(F)cc1 | inactive | inactive | inactive | inactive | inactive | inactive |  | inactive | inactive |  |  |  | 
9 | O=[N+]([O-])c1cc(C2CCCCC2)c(O)c([N+](=O)[O-])c1 | inactive | 19.3 µM (active) | 0.343 µM (active) | inactive |  | inactive |  |  | 0.153 µM (active) |  |  |  | 
10 | CCOc1cccc(-n2cc(C(=O)N3CCN(c4cc(C(=O)O)c5ccccc5c4)CC3)nc2-c2ccc(C)cc2)c1 | inactive |  | inactive | inactive | inactive | inactive | 20.7 µM (active) | inactive |  |  |  |  | 
11 | C[C@@H](CN(C)C)CN1c2ccccc2Sc2ccccc21 | inactive |  | inactive |  |  |  | inactive |  |  | 0.322% [at 18.6 µM] | 0.0297% [at 18.6 µM] | -0.151% [at 18.6 µM] | -0.0905% [at 18.6 µM]
12 | CC1(C)[C@H](C(=O)O)N2C(=O)C[C@H]2S1(=O)=O |  |  | inactive | inactive | inactive | inactive |  | inactive | inactive |  |  |  | 
13 | O=C(/C=C/c1ccccc1)OCCc1ccccc1 |  | inactive | inactive | inactive | inactive | inactive | inactive | inactive |  |  |  |  | 
14 | O=C1Cc2ccccc2N1c1c(Cl)cccc1Cl | inactive | inactive |  | inactive | inactive | inactive |  |  |  |  |  |  | 
15 | C=CCc1ccccc1OCC(O)CNC(C)C (stereo unspecified) |  | inactive | inactive | inactive | inactive | inactive | inactive | inactive |  |  |  |  | 
16 | Cc1cc(O)ccc1O |  | inactive | inactive | inactive | inactive | inactive |  |  | inactive |  |  |  | 
17 | O=C1c2ccccc2C(=O)C1c1nc2ccccc2c(Br)c1O |  | inactive | inactive | inactive |  | inactive | inactive | inactive | 21.7 µM (active) |  |  |  | 
18 | Cc1ccc2c(Br)cc(Br)c(O)c2n1 | 23.7 µM (active) | inactive | inactive | inactive | inactive | inactive |  | inactive | 23.7 µM (active) |  |  |  | 
19 | C/C=C\C/C=C/CCCCCCCCOC(C)=O | inactive | inactive | inactive | inactive |  | inactive |  | inactive | inactive |  |  |  | 
20 | CCOC(=O)OC(C)OC(=O)[C@@H]1N2C(=O)[C@@H](NC(=O)[C@H](N)c3ccccc3)[C@H]2SC1(C)C (stereo partly specified) | inactive | inactive | inactive |  |  |  |  |  |  | -0.696% [at 18.6 µM] | 0.0265% [at 18.6 µM] | 0.659% [at 18.6 µM] | 0.375% [at 18.6 µM]
21 | CC(=O)N/N=C/c1ccc([N+](=O)[O-])o1 | inactive | inactive | inactive | inactive | inactive | inactive |  | inactive |  |  |  |  | 
22 | O=C1C(=O)c2ccccc2C(O)=C1C1CCC(c2ccc(Cl)cc2)CC1 (stereo unspecified) | inactive | inactive | inactive |  |  |  |  |  |  | -0.463% [at 18.6 µM] | -0.0011% [at 18.6 µM] | 0.0437% [at 18.6 µM] | 0.421% [at 18.6 µM]
23 | O=[N+]([O-])c1ccc(O/N=C/c2cc(Br)c(O)c(Br)c2)c([N+](=O)[O-])c1 | inactive | 24.2 µM (active) | 12.1 µM (active) | inactive | inactive | inactive |  | inactive | 0.859 µM (active) |  |  |  | 
24 | CCCCC(CC)COP(=O)(O)O (stereo unspecified) | inactive | inactive |  | inactive | inactive | inactive |  | inactive |  |  |  |  | 
25 | C/C=C/C=C/C=O | inactive | inactive | inactive | inactive | inactive | inactive |  | inactive | inactive |  |  |  | 
26 | OC[C@H]1O[C@@H](n2cnc3c(=S)nc[nH]c32)[C@H](O)[C@@H]1O | inactive | inactive | inactive | inactive |  | inactive |  | inactive | 0.211 µM (active) |  |  |  | 
27 | CN1C(=O)c2ccccc2C1=O |  | inactive |  | inactive | inactive | inactive | inactive | inactive |  |  |  |  | 
28 | CC1(C)O[C@@H]2C[C@H]3[C@@H]4C[C@H](F)C5=CC(=O)C=C[C@]5(C)[C@H]4[C@@H](O)C[C@]3(C)[C@]2(C(=O)CO)O1 |  | inactive | inactive |  |  |  | inactive |  |  | 0.174% [at 18.6 µM] |  | -0.229% [at 18.6 µM] | -0.713% [at 18.6 µM]
